According to the supplement of paper PMC9262897, “Low-cost anti-mycobacterial drug discovery using engineered E. coli” (Nature Communications, 2022):
Counter-ions that a name gives are not always drawn. ± gives the standard deviation of the averaged measurements.

System: E. coli TESEC Mtb Alr
Assay: growth (OD600 after 10 h); higher = more growth (less inhibition)
Settings: arabinose 100000 nM; compound 0.1 mM; raw OD600 reference: median of DMSO wells 0.201, cell-free background 0.041
Experimental: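 TESEC Mtb Alr E. coli, or the Alr+ wild-type control, in 384-well plates with Prestwick library compounds at 0.1 mM and 1% DMSO, across arabinose induction levels of 1E3 to 1E7 nM. Growth is read as OD600 after 10 h at 37 °C in triplicate biological replicates.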

| SMILES | growth |
| --- | --- |
| CC(N)C(O)c1ccccc1 (stereo not given) [Phenylpropanolamine hydrochloride] | 0.229 ± 0.045 |
| CC[C@@]1([C@@H]2O[C@@H]([C@H]3O[C@@](O)(CO)[C@H](C)C[C@@H]3C)C[C@@H]2C)CC[C@H]([C@]2(C)CC[C@]3(C[C@H](O)[C@@H](C)[C@@H]([C@@H](C)[C@@H](OC)[C@H](C)C(=O)O)O3)O2)O1 [Monensin sodium salt] | 0.207 ± 0.028 |
| CC(C)[N+](C)(CCC(C(N)=O)(c1ccccc1)c1ccccc1)C(C)C [Isopropamide iodide] | 0.199 ± 0.015 |
| CN1C[C@H](C(=O)N[C@]2(C)O[C@@]3(O)[C@@H]4CCCN4C(=O)[C@H](Cc4ccccc4)N3C2=O)C[C@@H]2c3cccc4[nH]cc(c34)C[C@H]21 [Dihydroergotamine tartrate] | 0.0715 ± 0.0021 |
| CN1[C@@H]2C[C@@H](OC(=O)[C@H](CO)c3ccccc3)C[C@H]1[C@@H]1O[C@@H]12 [Scopolamine hydrochloride] | 0.207 ± 0.012 |
| CN1[C@@H]2CC[C@H]1C[C@@H](OC(=O)[C@H](CO)c1ccccc1)C2 [Hyoscyamine (L)] | 0.23 ± 0.011 |
| CN(C)C(=O)Oc1ccc[n+](C)c1 [Pyridostigmine iodide] | 0.253 ± 0.012 |
| CC[N+]1(C)CCCC(OC(=O)C(O)(c2ccccc2)c2ccccc2)C1 (stereo not given) [Pipenzolate bromide] | 0.169 ± 0.0056 |
| CC(Cc1ccccc1)NCCC(c1ccccc1)c1ccccc1 (stereo not given) [Prenylamine lactate] | 0.0405 ± 0.001 |
| C#C[C@]1(O)CC[C@H]2[C@@H]3CCC4=CC(=O)CC[C@]4(C)[C@H]3CC[C@@]21C [Ethisterone] | 0.21 ± 0.015 |
| CCNCC(O)c1cccc(O)c1 (stereo not given) [Etilefrine hydrochloride] | 0.188 ± 0.018 |
| COc1cccc(C2(O)CCCCC2CN(C)C)c1 (stereo not given) [Tramadol hydrochloride] | 0.193 ± 0.0059 |
| C=CCN1CC[C@]23c4c5ccc(O)c4O[C@H]2C(=O)CC[C@@]3(O)[C@H]1C5 [Naloxone hydrochloride] | 0.192 ± 0.021 |
| O=c1[nH]c2ccccc2n1C1CCN(CCCC(c2ccc(F)cc2)c2ccc(F)cc2)CC1 [Pimozide] | 0.226 ± 0.045 |
| CC[C@@H](CO)NC(=O)[C@@H]1C=C2c3cccc4[nH]cc(c34)C[C@H]2N(C)C1 [Methylergometrine maleate] | 0.279 ± 0.0098 |
| C[C@]12Cc3c[nH]nc3C[C@@H]1CC[C@@H]1[C@@H]2CC[C@@]2(C)[C@H]1CC[C@]2(C)O [Stanozolol] | 0.169 ± 0.023 |
| CN1CCC2(C)c3cc(O)ccc3N(C)C12 (single isomer, unassigned; (-)) [(-)-Eseroline fumarate salt] | 0.312 ± 0.015 |
| C[C@@H]1O[C@@H](O[C@@H]2C=C3CC[C@@H]4[C@H](CC[C@]5(C)[C@@H](c6ccc(=O)oc6)CC[C@]45O)[C@@]3(C)CC2)[C@H](O)[C@H](O)[C@H]1O [Proscillaridin A] | 0.13 ± 0.0072 |
| COc1ccc(CN2CCNCC2)c(OC)c1OC [Trimetazidine dihydrochloride] | 0.23 ± 0.024 |
| C[N+]1(C)CCOC(O)(c2ccc(-c3ccc(C4(O)C[N+](C)(C)CCO4)cc3)cc2)C1 (stereo not given) [Hemicholinium bromide] | 0.229 ± 0.025 |
| OC(c1ccccc1)(c1ccccc1)C1CCNCC1 [Azacyclonol] | 0.2264 ± 0.00067 |
| CCN(C(C)=O)c1cccc(-c2ccnc3c(C#N)cnn23)c1 [Zaleplon] | 0.205 ± 0.028 |
| Cc1cc(C(C#N)c2ccc(Cl)cc2)c(Cl)cc1NC(=O)c1cc(I)cc(I)c1O (stereo not given) [Closantel] | 0.0471 ± 0.0022 |
| C[C@]12CC[C@H](O)C[C@H]1CC[C@@H]1[C@@H]2C[C@@H](O)[C@]2(C)[C@@H](C3=CC(=O)OC3)CC[C@]12O [Digoxigenin] | 0.201 ± 0.016 |
| COc1cc2c(c(OC)c1OC)-c1ccc(OC)c(=O)cc1[C@@H](NC(C)=O)CC2 [Colchicine] | 0.204 ± 0.025 |
| C=C1C[C@@H]2[C@H](CC[C@]3(C)C(=O)CC[C@@H]23)[C@@]2(C)C=CC(=O)C=C12 [Exemestane] | 0.108 ± 0.0018 |
| C=C1CC[C@@]2(O)[C@H]3Cc4ccc(O)c5c4[C@@]2(CCN3CC2CC2)[C@H]1O5 [Nalmefene hydrochloride] | 0.157 ± 0.0079 |
| C[N+](C)(C)CCCCCCCCCC[N+](C)(C)C [Decamethonium bromide] | 0.214 ± 0.022 |
| CCn1cc(C(=O)O)c(=O)c2cc3c(cc21)OCO3 [Oxolinic acid] | 0.0646 ± 0.0014 |
| O=P1(N(CCCl)CCCl)NCCCO1 (stereo not given) [Cyclophosphamide] | 0.18 ± 0.021 |
